Measurements reported in PubChem BioAssay (NCI).
Compounds without any hit were thinned out: in the full panel of roughly 83,000, 20% have a hit.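 In brief: 96-well plates, 48 h treatment, single concentration, percent growth endpoint.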 Unmarked numbers belong to inactive results. The source made the active and inactive calls. How the source made its calls: active means growth percent below 10; inactive means the rest.

Tests used:
Experiment in all cases: NCI-60 one-dose screen, 48 h (100 = growth as untreated, 0 = no growth, -100 = all killed)
Conditions in all cases: 10 µM unless noted
[1] = system: SK-MEL-2 melanoma
[2] = system: EKVX NSCLC
[3] = system: SN12C renal
[4] = system: UO-31 renal
[5] = system: TK-10 renal
[6] = system: ACHN renal
[7] = system: CAKI-1 renal
[8] = system: A498 renal
[9] = system: CCRF-CEM leukemia
[10] = system: MOLT-4 leukemia

Row | Structure (SMILES) | growth [1] | growth [2] | growth [3] | growth [4] | growth [5] | growth [6] | growth [7] | growth [8] | growth [9] | growth [10]
1 | CCN(CC)S(=O)(=O)c1ccc(S(=O)(=O)N2CCC[C@@H](C(=O)N3CCN(C(=O)OC(C)(C)C)CC3)C2)cc1 | 101% | 54.9% | 87.4% | 73.6% | 78.6% | 71.4% | 52.1% | 27.8% | 66.9% | 60.8%
2 | c1ccc2cc(Cn3c[n+](Cc4ccc5ccccc5c4)c4ccccc43)ccc2c1 | -61.7% (active) | 13.9% | 5.14% (active) | 53.6% | -72% (active) | 46.2% | 84.7% | -2.59% (active) | -13.1% (active) | -27.1% (active)
3 | COc1ccc2cc(-c3cnc4nonc4n3)ccc2c1 | 52.7% | 16.1% | 38.7% | 37.7% | 54.5% | 50.8% | 29.7% | 60.8% | 8.1% (active) | 6.87% (active)
4 | CCOC(=O)c1c(C)nc2ccccc2c1/C=C/c1ccc(OC)cc1 | 64.3% | 54.9% | 79.8% | 52.3% | 85.8% | 58.8% | 56.8% | 77.9% | 56.4% | 26.1%
5 | O=P(O)(O)OCC1OC(n2cnc3c(NCc4ccccc4)ncnc32)C(O)C1O (stereo not given) | 85.2% | 24.7% | 19.7% | 41.2% | 10.9% | 8.81% (active) | 11% | -11.5% (active) | 2.68% (active) | 21.7%
6 | C=C(CN1CC=CCC1)[C@@H]1CC[C@]2(CO)CC[C@]3(C)[C@H](CC[C@@H]4[C@@]5(C)CC[C@H](O)C(C)(C)[C@@H]5CC[C@]43C)[C@@H]12 | 110% | 104% | 98.1% | 93.7% | 123% | 114% | 106% | 112% | 91.3% | 86.5%
7 | CCOC(=O)C(=Cc1cccc(C#N)c1)C(=O)OCC | 59.9% | 82.3% | 79.8% | 54.3% | 35.9% | 23.7% | 79.9% | 122% | 28.5% | 50%
8 | COc1ccc(C(c2cc(OC)c(OC)c(OC)c2)N2CCN(Cc3ccccc3)CC2)cc1 (stereo not given) | 27.4% | 82.7% | 88.4% | 68.8% | 84.8% | 92.8% | 66.7% | 51.9% | 68.8% | 53.5%
9 | COc1cc(/C=C2\C(=O)N(c3c(Cl)cccc3Cl)c3ccccc32)cc(OC)c1OCCCCCCn1c2ccccc2c(=O)c2ccccc21 | 96.2% | 111% | 96.8% | 74.3% | 112% | 91.9% | 82.9% | 123% | 104% | 90%
10 | O=C(/C=C/c1cccc(Cl)c1)c1cccc(OCCCCOc2cccc(C(=O)/C=C/c3cccc(Cl)c3)c2)c1 | 103% | 106% | 92.9% | 72% | 109% | 100% | 75.7% | 96.9% | 84.4% | 89%
11 | CN1C(=O)/C(=C/c2ccc(C(=O)Nc3ncc(Cc4ccc(F)cc4)s3)cc2)SC1=S | 71.2% | 48.4% | 61.8% | 46.5% | 53.5% | 28% | 16.3% | 35% | 47.8% | 39.6%
12 | Oc1c(I)cc(-c2nc3ccccc3s2)cc1CN(Cc1ccccn1)Cc1ccccn1 | 14.8% | 8.07% (active) | 17.3% | -26.6% (active) | 14.5% | 8.93% (active) | 5.39% (active) | 18.1% | 7.86% (active) | 0.129% (active)
13 | Cc1ccc2nc(Cl)c(Cn3nnnc3SCc3ccccc3)cc2c1 | 96.6% | 80.7% | 92.8% | 69.6% | 97.9% | 91.8% | 72.1% | 74.5% | 93.9% | 97.8%
14 | CCN1C(=O)N(CC)C2C1NN=C1SCC(=O)N12 (stereo not given) | 106% | 86.8% | 78.9% | 58.8% | 104% | 84.2% | 89.2% | 112% | 40% | 57.2%
